Results: PubChem BioAssay (NCI)
The panel holds about 79,000 compounds, 15% with a hit somewhere; the sample as a whole holds those more often. Calls of active or inactive are those of the source. Rule as the data show it: active = growth inhibition above about 70%; inactive = the rest.

Columns and labels:
[1] = NCI Yeast Anticancer Drug Screen. Data for the rad50 strain (AID 155);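 also: 0% = growth of vehicle-only cultures of the same strain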; details: S. cerevisiae rad50 strain growth inhibition, hits give high values; at 50.0 µM unless noted
How it was run: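 Cells are treated with compound, grown, and their growth is then scored against vehicle-only cultures of the same repair-deficient yeast strain.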

[2] = NCI Yeast Anticancer Drug Screen. Data for the mec2-1 strain (AID 157); details: S. cerevisiae mec2-1 strain, hits give high values; at 50.0 µM unless noted
How it was run: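 Each compound was tested on mec2-1 yeast, a strain altered in DNA damage repair or cell cycle control. Growth inhibition is reported relative to vehicle.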

[3] = NCI Yeast Anticancer Drug Screen. Data for the sgs1 mgt1 strain (AID 161);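 also: 0% = growth of cultures given vehicle only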; details: S. cerevisiae sgs1 mgt1 strain, hits give high values; at 50.0 µM unless noted
How it was run: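 Genetically altered yeast, compound exposure, growth inhibition relative to vehicle.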

[4] = NCI Yeast Anticancer Drug Screen. Data for the cln2 rad14 strain (AID 165);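 also: 0% = growth equal to vehicle treated cultures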; details: S. cerevisiae cln2 rad14 strain, hits give high values; at 50.0 µM unless noted
How it was run: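 Test compounds were added to cln2 rad14 yeast cultures; inhibition of growth was then determined by comparison with vehicle treatment.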

[5] = NCI Yeast Anticancer Drug Screen. Data for the bub3 strain (AID 167); details: S. cerevisiae bub3 mutant strain, hits give high values; at 50.0 µM unless noted
How it was run: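 Part of a panel of yeast mutants defective in DNA damage repair or cell cycle regulation. Each strain is grown with compound, and inhibition is calculated relative to solvent-treated cultures.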

[6] = NCI Yeast Anticancer Drug Screen. Data for the mlh1 rad18 strain (AID 175); details: S. cerevisiae mlh1 rad18 strain growth inhibition, hits give high values; at 50.0 µM unless noted
How it was run: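 Inhibition values reflect reduced growth of mutant yeast versus vehicle-treated controls following compound exposure; the mutations affect DNA damage repair.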

Measured: growth inhibition

CC(CC(C)C(=O)O)C(=O)O (centres undefined)
inactive: [1] -13.5% | [2] -28.2% | [3] -24.1% | [4] 0.4% | [5] -47.8% | [6] 3.25%

COc1ccc2nc3cc([N+](=O)[O-])ccc3c(NCCCN(CCO)CCO)c2c1
inactive: [1] -6.7% | [2] -1.75% | [3] 6.9% | [4] 1.75% | [5] 7.75% | [6] 2.6%

COc1cc2c(cc1OC)C(=O)/C(=C/c1cc(OC)c(OC)c(OC)c1)C2
inactive: [1] -33.8% | [2] -35.5% | [3] -69.8% | [4] -38.6% | [5] -12.8% | [6] -69%

NC(C=O)C(O)C(O)C(O)CO (centres undefined)
inactive: [1] -1.75% | [2] -18.2% | [3] 4.95% | [4] -10.2% | [5] -19.5% | [6] -6.9%

O=C(CC1C(=O)Nc2ccccc2S1=O)Nc1cc(Cl)ccc1Cl (centres undefined)
inactive: [1] -14.9% | [2] -24.2% | [3] 3.1% | [4] 8.15% | [5] -4.6% | [6] -6.1%

Cc1nc2cccc3ccc4c5ccccc5cc1c4c32
active: [1] 70%
inactive: [2] 15.2% | [3] -25% | [4] 0.9% | [5] 21.6% | [6] 49.3%

C/C(=C(/C)c1ccc(O)cc1)c1ccc(O)cc1
inactive: [1] -9.8% | [2] -23.8% | [3] 16.3% | [4] 9.05% | [5] 45.9% | [6] 2.7%

N#CCN1CCCCCC1
inactive: [1] -14.8% | [2] -20.5% | [3] -16.6% | [4] 4.2% | [5] -13.6% | [6] 9.8%

C/C(CC(=O)Nc1cc(Cl)c(Cl)cc1Cl)=N\NS(=O)(=O)c1ccc(C)cc1
inactive: [1] -3.05% | [2] -6.8% | [3] 3.35% | [4] -53.9% | [5] -1.2% | [6] 2.75%

CN(C)/C=N/n1c2ccccc2c2ccccc21
inactive: [1] -1.7% | [2] -6.8% | [3] 0% | [4] -7.55% | [5] 23.6% | [6] 14.8%

Nc1nc(=O)[nH]c(=O)[nH]1
inactive: [1] -5% | [2] -0.4% | [3] -7.05% | [4] -28.9% | [5] -14.6% | [6] 16.9%

CC1C2=C(CC(C)(C)CC2=O)NC2=C1C(=O)CC(C)(C)C2
inactive: [1] -7.3% | [2] -26.1% | [3] -8.55% | [4] -9.85% | [5] -7.4% | [6] -3.4%

COc1ccc(/C=C/c2ccc(OC)cc2)cc1
inactive: [1] 13.3% | [2] -8.1% | [3] 0.6% | [4] -13.4% | [5] 8.7% | [6] 5.8%

Cc1ccc(S(=O)(=O)CBr)cc1
inactive: [1] 5.35% | [2] 14% | [3] 6.9% | [4] 3.3% | [5] 4.6% | [6] 5.2%

O=C(O)C1=CCCc2ccc3ccccc3c21
inactive: [1] 10.2% | [2] 6% | [3] 0.2% | [4] -20.4% | [5] -27.9% | [6] 6.25%

Cc1cc(C)nc(/N=C(/N)Nc2ccc(S(=O)(=O)NC(=O)Nc3ccccc3)cc2)n1
inactive: [1] 21.5% | [2] 2.55% | [3] 5.8% | [4] 1.8% | [5] 0% | [6] -4.2%

O=C1CCC2OC3CCC(=O)N3CN12 (centres undefined)
inactive: [1] 9.8% | [2] 8% | [3] 6.55% | [4] -11.3% | [5] 4.95% | [6] -3.6%

CNCCc1cn(C2OC(CO)C(O)C(O)C2O)cn1 (centres undefined)
inactive: [1] -7.15% | [2] -17.6% | [3] -22.3% | [4] -40.9% | [5] -28.4% | [6] -13.3%

CCOC(=O)C1SC(=Nc2ccccc2)N=C1C (centres undefined)
inactive: [1] 11.3% | [2] -11.7% | [3] 28.1% | [4] -4.15% | [5] -19.6% | [6] -4.5%

CC(=O)Nc1ccc(S(=O)(=O)N/N=C(/C)c2ccccc2)cc1
inactive: [1] -8.8% | [2] -31.8% | [3] 1.05% | [4] 1.55% | [5] -23.4% | [6] -23.6%

NC1=CNC(=O)C1
inactive: [1] 1.65% | [2] 1.45% | [3] -3.05% | [4] -1.65% | [5] 14.1% | [6] -7.4%

O=C(CSC(=S)N1CCOCC1)Nc1nc2c(s1)CCCC2
inactive: [1] -15.1% | [2] -32% | [3] -28.2% | [4] 2.6% | [5] -1.65% | [6] -16.3%

Cc1cc(Cl)ccc1NC(=O)C1C(=O)N(c2ccc(Cl)cc2C)C(=O)/C1=N\N (centres undefined)
inactive: [1] 0.65% | [2] -31.4% | [3] 10.4% | [4] -18.9% | [5] -9.1% | [6] 9.7%

O=C(O)c1ccc(Cl)o1
inactive: [1] 7.7% | [2] -3.6% | [3] -23.1% | [4] -1.05% | [5] 10.1% | [6] 5.6%

O=c1[nH]nc(Cc2ccccc2)n1C1CCCC1
inactive: [1] -1.55% | [2] -5.3% | [3] -12.6% | [4] -17.8% | [5] -9.6% | [6] -1.05%

COC(C(=O)NN)c1ccccc1 (centres undefined)
inactive: [1] -25.1% | [2] -60.5% | [3] -59.8% | [4] -43.5% | [5] -35.5% | [6] -35.8%

c1ccc(N=c2sc3ccccc3nc2Nc2ccccc2)cc1
inactive: [1] 5.65% | [2] -37.8% | [3] -34.4% | [4] -64.8% | [5] -23.3% | [6] -48.9%

CC1=NN(c2ccccc2)C(=O)C1O (centres undefined)
inactive: [1] 12.1% | [2] 16.2% | [3] -6.05% | [4] -25.4% | [5] -10.6% | [6] 2.5%

O=[N+]([O-])c1ccccc1S(=O)(=O)c1cccc2c1NCCC2
inactive: [1] 33.8% | [2] 12.3% | [3] 33.5% | [4] 31.4% | [5] 48% | [6] 46.9%

CC(=O)OCC1CCCC(C)C1COC(C)=O (centres undefined)
inactive: [1] 2% | [2] -8.7% | [3] -16.1% | [4] -24.1% | [5] 20.3% | [6] -2.95%

O=C(O)C1CC1c1ccc2c(c1)OCO2 (centres undefined)
inactive: [1] -11.8% | [2] -10.4% | [3] 7.2% | [4] -34% | [5] -33.9% | [6] 1.35%

O=P1(O)c2ccccc2Nc2cc(C(F)(F)F)ccc21
inactive: [1] 24.1% | [2] -8.25% | [3] -9.8% | [4] 8.7% | [5] -9.85% | [6] -49.4%

O=c1oc2ccccc2cc1-c1nc2ccccc2c(=O)[nH]1
inactive: [1] 17.8% | [2] 8.1% | [3] -20.9% | [4] 13.7% | [5] -4.9% | [6] -50.9%

COc1ccc(C(=O)/C=C/N)c(OC)c1
inactive: [1] 17.3% | [2] -25.4% | [3] 5.45% | [4] 20% | [5] 9.35% | [6] 10.9%

O=C1C2CCC2C(=O)N1c1ccc2ccccc2c1 (centres undefined)
inactive: [1] -38.5% | [2] -1% | [3] 0.35% | [4] -17.9% | [5] 12.6% | [6] 6.75%

CCOc1ccc(N=Nc2c(-c3ccccc3)nn(C(=O)CC(=O)Nc3ccccc3Cl)c2-c2ccccc2)cc1
inactive: [1] 20.6% | [2] -8.2% | [3] 34.6% | [4] 3.5% | [5] 31% | [6] 18.7%

O=C1CC(c2ccccc2)n2c(nc3ccccc32)N1 (centres undefined)
inactive: [1] 5% | [2] 1.85% | [3] -18.1% | [4] -14.1% | [5] -15.4% | [6] -64.2%

O=C(C#Cc1ccccc1)Nc1ccccc1CC(c1c[nH]c2ccccc12)c1c[nH]c2ccccc12
inactive: [1] 0.75% | [2] -2.25% | [3] 1.55% | [4] 5.4% | [5] 8.85% | [6] -7.65%

Cc1ccc(O)c(C=NCCN=Cc2cc(C)ccc2O)c1.[Zn]
inactive: [1] -14.4% | [2] 8.6% | [3] 0.05% | [4] -13% | [5] -43.1% | [6] -32.4%
